The source of these data is ChEMBL document CHEMBL3988442, “University of Dundee, Small-Polar-MMV Screening Library” (2021).

Hit rate of the full screen: of about 48,000 compounds, about 13,000 (27%) showed an effect of 50% or more. Some of the results follow.

For the assay, the system named is Wolbachia pipientis. Put plainly: Anti-Wolbachia Cell-Based Screen. The arrangement: scale not given: in the data most compounds retested in dose-response had high values. As to conditions: 5 µM. The format is functional.
For the compound `CN1CCN(c2ccc(NCc3ccc([S+](C)[O-])cc3)cn2)CC1` (configuration not stated), the “Percent Effect” value came to -11.28%.

Regarding `CN(C)S(=O)(=O)c1ccc(CNc2ccc(Cl)cn2)cc1`, the “Percent Effect” value came to -2.882%.

Consider `Cc1cnn(CC2CCCN2CC(=O)NCc2ccccn2)c1` (configuration not stated), for which the “Percent Effect” value worked out at 118.9%.

As for `Cc1noc(C)c1CN(C)C(=O)c1n[nH]c(N)c1-c1ccccc1`, the “Percent Effect” value worked out at 103.1%.

Take `N#CCSCCCN1CCN(C(=O)C2CCCC2)CC1`: the “Percent Effect” value is recorded as -2.265%.

`CCC1CN(C(=O)c2cc(C(C)=O)c(C)[nH]c2=O)CCN1C(C)C` (configuration not stated): the “Percent Effect” value is 0.5617%.

For `c1cc(-c2noc([C@@H]3CCCN3CC3CC3)n2)cc(N2CCCC2)n1`, the “Percent Effect” value is recorded as 1.663%.

With `CC(=O)Nc1ncc(S(=O)(=O)N2CCOCC2)s1`, the “Percent Effect” value is recorded as -0.8414%.

On to `CC(C)n1cc(CN2CCCN(C(=O)C(C)n3cncn3)CC2)cn1` (configuration not stated), for which the “Percent Effect” value stood at 115.2%.

In the case of `COc1nn(C)c2c1CCCN(C(=O)c1cscn1)C2`, the “Percent Effect” value is listed as 93.39%.

For `NC(=O)Nc1cccc(C(=O)N(Cc2ccncc2)C2CC2)c1`, the “Percent Effect” value is recorded as 8.655%.

As to `Cc1noc(CN2CCN(CCO)CC2)n1`, the “Percent Effect” value is listed as -2.451%.

For the compound `CNC(=O)[C@@H]1C[C@@H](N)CN1C(=O)CCSCc1ccc(F)cc1`, the “Percent Effect” value is listed as -13.45%.

As to `O=C(c1ccccc1)N1Cc2nccn2CC(Cn2ncccc2=O)C1` (configuration not stated), the “Percent Effect” value came to 106.9%.

As to `CS(=O)(=O)c1nnc(NC(=O)CCc2cccc(Cl)c2)[nH]1`, the “Percent Effect” value was -4.467%.

As to `CCN(CC1CCCO1)C(=O)Nc1cc(OC)c(OC)cc1C` (configuration not stated), the “Percent Effect” value was 1.885%.

Consider `CC(=O)N1CCC(Oc2ccc(C#N)cn2)CC1`, for which the “Percent Effect” value was -7.335%.

As to `CCN1N=C(C(=O)N2CCCC(c3noc(C)n3)C2)CCC1=O` (configuration not stated), the “Percent Effect” value was -1.234%.

With `CN(Cc1cnc(N)nc1)C(=O)C1CC(=O)N(Cc2ccncc2)C1` (configuration not stated), the “Percent Effect” value is on record as -0.2602%.

`CCc1[nH]c2c(CNc3cncc(C(=O)OC)n3)cc(C)cc2c1C`: the “Percent Effect” value is listed as 11.12%.

As to `Cc1ccc(C(=O)N2CCN(C(=O)Nc3ccccn3)CC2)o1`, the “Percent Effect” value is recorded as 12.27%.

Regarding `OC1CCN(c2nc(-c3ccccc3)no2)CC1`, the “Percent Effect” value is -0.7688%.

Turning to `Fc1cccc(OC2CCN(CCn3cc4ccccc4n3)CC2)c1`, the “Percent Effect” value was 89.5%.

Regarding `CCC[C@@H](NC(N)=O)C(=O)N1CCc2c(Cl)cccc2C1`, the “Percent Effect” value was determined as 5.459%.

In the case of `CC(C)C(=O)N1CCC2(CC1)NC(=O)c1ccccc12.Cl`, the “Percent Effect” value turned out to be -14.83%.

With `CN(CC(=O)NCC(CCO)c1ccccc1)C(=O)OC(C)(C)C` (configuration not stated), the “Percent Effect” value came to 2.407%.

Regarding `COCCn1ccnc1C1CCCN(C(=O)c2cccnc2SC)C1` (configuration not stated), the “Percent Effect” value turned out to be -0.1241%.

As for `CC1(C)CNC(=O)c2nc(-c3ccccc3)[nH]c2C1`, the “Percent Effect” value is listed as 3.068%.

`Cc1cc(NCCO)nc(N2CCC(Cc3ccccc3)CC2)c1C#N.O=C(O)C(=O)O`: the “Percent Effect” value is on record as -4.494%.

Turning to `O[C@@H]1C[C@H]2CN(Cc3ccccc3Cl)[C@H](Cc3ccccc3)CN2C1`, the “Percent Effect” value was determined as 117.1%.

For the compound `CC(NC(=O)c1cccs1)C(=O)NCc1ccccc1CN1CCCC1` (configuration not stated), the “Percent Effect” value was 1.8%.

Regarding `Cc1[nH]c2ccccc2c1-c1ccnc(N[C@@H](CO)C(C)C)n1`, the “Percent Effect” value stood at 99.82%.

Regarding `O=C(c1ccco1)N1CC[C@@H]2O[C@H](COCC3CCOCC3)CC[C@@H]21`, the “Percent Effect” value was -18.62%.

Regarding `c1ccc(C2CCCN2C2CCSCC2)nc1` (configuration not stated), the “Percent Effect” value was -12.25%.

Take `Cc1ccc(Oc2ncccc2CNS(=O)(=O)N2CCOCC2)cn1`: the “Percent Effect” value is recorded as 3.348%.

For `CC(=O)c1cccc(NC(=O)NCCc2nnc[nH]2)c1`, the “Percent Effect” value is listed as -18%.

Consider `Cc1cc(C(=O)N2CCCS2(=O)=O)c(C)o1`, for which the “Percent Effect” value is given as 122.2%.

As for `CC(C)COCC(NC(=O)c1ccccn1)c1ccco1` (configuration not stated), the “Percent Effect” value came out at 12.33%.

On to `CCOc1ccccc1CSCCn1nc2ccccn2c1=O`, for which the “Percent Effect” value turned out to be -0.2652%.

For `Cc1nnc2n1CCN(C(=O)CN1C(=O)C(C)Oc3ccccc31)C2` (configuration not stated), the “Percent Effect” value is given as 3.234%.

For `Cc1ncccc1-c1cc2cccnc2n1CCCNC(=O)C1CC1.Cl`, the “Percent Effect” value came out at 102.7%.

Consider `COc1cc2c(cc1OC)CCN(C(=O)Cn1nc(C)cc1C)CC2`, for which the “Percent Effect” value turned out to be 0.6612%.

Turning to `Cc1cccc(CN2C[C@@H]3OCCN(c4ccnc(N(C)C)n4)[C@@H]3C2)c1.O=C(O)C(F)(F)F`, the “Percent Effect” value amounted to 91.52%.

`Cc1noc(C)c1CN1C[C@@H]2CC[C@H](C1)N(Cc1cc(F)cc(F)c1)C2`: the “Percent Effect” value is listed as 3.369%.

As to `Cc1ccc(C)c(C(NC(=O)C(C)(C)C)c2cccnc2)c1` (configuration not stated), the “Percent Effect” value is 4.189%.

Regarding `O=C(c1cc2c(s1)CCOC2)N1CCCC1Cn1cccn1` (configuration not stated), the “Percent Effect” value was determined as 107.9%.

For `Cc1noc(CN2CCN(CC(C)O)CC2)n1` (configuration not stated), the “Percent Effect” value is on record as 16.1%.

For the compound `CCN(Cc1ccc(Cl)s1)S(=O)(=O)CC`, the “Percent Effect” value is given as -12.66%.

For `CN1CCN(C(=O)c2cnsn2)c2ccc(F)cc21`, the “Percent Effect” value was determined as 79.94%.

On to `O=C(C1CCS(=O)(=O)CC1)N1CCC(c2ccc(F)cc2)C1` (configuration not stated), for which the “Percent Effect” value is -11.81%.

As to `COc1cccc(N2CCC(CNCc3cccc(C#N)c3)C2)c1` (configuration not stated), the “Percent Effect” value stood at 82.37%.

With `Cc1oncc1C(=O)N1CCC2(CC1)CC(N1CCOCC1)C2.O=C(O)C(F)(F)F`, the “Percent Effect” value is 99.49%.

Take `CCCC(=O)NCCc1nc(N(C)C)ncc1-c1ccncc1`: the “Percent Effect” value is 150.4%.

Consider `CN(C(=O)Cn1nc(-c2ccc(F)cc2)oc1=O)c1ccccc1`, for which the “Percent Effect” value is -62.32%.

Take `CC(C)c1cc(C(=O)N2CCCN(Cc3ccccc3)CC2)n[nH]1`: the “Percent Effect” value is -13.62%.

Take `CCOCC(O)c1nc2c([nH]1)CC(C)(C)CNC2=O` (configuration not stated): the “Percent Effect” value came out at 90.67%.

As to `CN(C)S(=O)(=O)N1CCCC(c2cccc(Cc3ccccc3)n2)C1` (configuration not stated), the “Percent Effect” value is 7.511%.

As to `Cc1cc(C)n(CC2CCCN2CC(=O)Nc2nnc(C)s2)n1` (configuration not stated), the “Percent Effect” value was determined as -4.484%.

Take `CC(CS(C)(=O)=O)N(C(=O)c1ccc(Cl)s1)C1CC1` (configuration not stated): the “Percent Effect” value is on record as -8.906%.

On to `O=C(Cc1ccc(Br)s1)NCC(=O)Nc1cn[nH]c1`, for which the “Percent Effect” value is listed as -7.073%.

Take `COCC1c2nnn(CC3CC3)c2CCN1C(=O)N1CCCC1` (configuration not stated): the “Percent Effect” value is -0.306%.

For the compound `CN1C(=O)CC[C@]12CC[C@@H](NC(=O)NCc1cccnc1)CC2.O=C(O)C(F)(F)F`, the “Percent Effect” value is on record as 120.2%.

On to `CCc1nnsc1C(=O)N1CCOC(c2nc(C(C)C)n[nH]2)C1` (configuration not stated), for which the “Percent Effect” value is reported as 112.8%.

In the case of `CCN(CC(=O)NC)C(=O)c1cc(-c2cccc(Cl)c2)no1`, the “Percent Effect” value was found to be -2.874%.

Turning to `COc1ccccc1C(=O)NCC(c1cccn1C)N1CCOCC1` (configuration not stated), the “Percent Effect” value is given as 102.1%.

As to `CCc1nc(CNC(=O)c2ccc(C(C)N3CCCCC3)o2)cc(=O)[nH]1` (configuration not stated), the “Percent Effect” value is reported as -0.08952%.

As to `CC(C)NC(=O)NCc1ccnc(N(C)C)n1`, the “Percent Effect” value is listed as -10.55%.
